Laboratory results taken from PubChem BioAssay AID686971 (National Center for Advancing Translational Sciences (NCATS), 2013).
About 7,500 (2.1%) of roughly 360,000 compounds were called active. Inconclusive results (about 8%) are left out. Calls follow the shape of the dose curve; as a rule, active = well fitted cell-killing curve with a large enough effect; inconclusive = small, poorly fitted or top-dose-only effect, or effect the other way, or another doubt; inactive = no such curve, though single readings can be large or run the other way. The list comes from a sample in which actives are over-represented; it also holds similar structures and randomly drawn compounds. Where a call stands in place of a potency, no number is given.

assay: qHTS for induction of synthetic lethality in tumor cells producing 2HG: qHTS for the HT-1080-IDH1KD cell line; settings: HT-1080 IDH1 knockdown viability, ATP luminescence, 48 h; series mostly up to 46.1 µM
Summary of the method: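 After a 2 h attachment period, IDH1KD HT-1080 cells took pin-transferred compound for 48 h at 37 °C; ATP-based luminescence after 10 min room-temperature reagent incubation reported viability.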
Potency is read from the fitted curve at half-maximal effect.

SMILES	Potency	activity, negative = toxicity
CCCNC(=O)C1(C)CCCN(C(=O)c2cccc(OC(C)=O)c2C)C1 (stereo unspecified)	inactive	
CCc1ccccc1NC(=O)CSc1nnc([C@@H](NC(=O)OC(C)(C)C)C(C)CC)o1 (stereo partly specified)	inactive	
Cc1noc(C)c1-c1ccc(C(=O)NCc2ccncc2)c2occc12	inactive	
COc1cccc(/C=N/NC(=O)CNC(=O)c2ccc(S(=O)(=O)N3CCOCC3)cc2)c1OC	inactive	
COc1ccc(NC(=O)C[C@H]2C(=O)N(CCc3ccccc3)C[C@@H]2C)cc1	inactive	
CC(C)NC(=O)C1(C)CCCCN1Cc1cccc(C(F)(F)F)c1 (stereo unspecified)	inactive	
COC(=O)c1ccc(COc2ccc(/C=N/NC(=O)C(=O)Nc3ccc(OC)cc3)cc2OC)o1	inactive	
CC(C)c1cc(C(=O)NC2CCCCCC2)c2ccccc2n1	inactive	
Cc1ccccc1NC(=O)CSc1nc2ccc(Nc3nc(N4CCOCC4)nc(N4CCOCC4)n3)cc2s1	inactive	
COc1ccccc1OCCOc1ccc(/C=N/n2cnnc2)cc1	20.6 µM (active)	
COc1ccccc1CCNS(=O)(=O)c1cn(C)nc1C	inactive	
CCCS(=O)(=O)NC(=O)C1(C)CCCN(C(=O)c2cccs2)C1 (stereo unspecified)	inactive	
COc1cccc(C(O)c2ncc(-c3ccc4ccccc4c3)[nH]2)c1 (stereo unspecified)	inactive	
CCCCN(CCCC)CCC(O)c1cc2c(Cl)cc(Cl)cc2c2cc(C(F)(F)F)ccc12 (stereo unspecified)	20.6 µM (active)	
CCC(C)C(=O)Nc1ccccc1N1CCN(c2ccc(F)cc2)CC1 (stereo unspecified)	inactive	
CCOC(=O)N1CCN(C(=O)C[C@@H]2C[C@@]3(C(=O)OC)CCCCC=C3N(CCC3=CCCCC3)C2=O)CC1	inactive	
O=C(Nc1ccc(C(=O)N2CCOCC2)cc1)Nc1cccc(C(F)(F)F)c1	inactive	
COc1cccc(-c2cc(NC(C)=O)c3ncc(-c4cccc(C(C)=O)c4)n3c2)c1	inactive	
COC(=O)C1=C(Nc2ccc(OC)cc2)C=C(C)C(C(=O)OC)C1c1ccc(C)cc1 (stereo unspecified)	inactive	
COc1ccc(C(CNC(=O)c2ccc(OCc3cscn3)cc2)N2CCCC2)cc1 (stereo unspecified)	inactive	
CCCc1cc(=O)[nH]c(SCC(=O)c2c(N)n(CC(C)C)c(=O)n(C)c2=O)n1	3.26 µM (active)	
O=C(O)CSc1nnc(-c2ccc3c(c2)OCO3)n1-c1ccccc1	inactive	
O=C(NCCN1CCOCC1)c1ccc2c(c1)N(Cc1cccc(Cl)c1)C(=O)c1ccccc1S2(=O)=O	inactive	
NC(CSC(c1ccccc1)(c1ccccc1)c1ccc(-c2ccccc2)cc1)C(=O)O (stereo unspecified)	inactive	
COc1ccc(C(=O)OCC(=O)Nc2cc(C)on2)cc1F	inactive	
CN1CCN(c2ccc3c(c2)OC[C@H](Cc2ccccc2)NS3(=O)=O)CC1	inactive	

SMILES	Potency	activity, negative = toxicity
CSc1nc2ccc(NC(=O)c3c(F)cccc3F)cc2s1	inactive	
CC(=O)c1ccc(-c2cnc3c(NC=O)cc(-c4cccc(NS(C)(=O)=O)c4)cn23)cc1	8.2 µM (active)	
CCOC(=O)c1cnc(-n2nc(C)cc2C)nc1NNc1cc(C)nc(-c2ccccc2)n1	inactive	
O=C(c1ncn2c1c(=O)[nH]c1ccccc12)N1CCc2ccccc2C1	inactive	
C=CCSC1=C(C#N)C(c2cc(Br)c(O)c(OC)c2)CC(=O)N1 (stereo unspecified)	inactive	
O=C(O)c1ccc(NC(=O)c2cn(-c3ccccc3)nc2-c2ccc(Cl)cc2)cc1	20.6 µM (active)	
COCCCN1C(=O)C(CC(=O)NCc2cccs2)CC(C(=O)N2CCOCC2)=C1C (stereo unspecified)	inactive	
COC(=O)[C@@]12C[C@@H](CC(=O)N3CCCCC3)C(=O)N(Cc3ccc4c(c3)OCO4)C1=CCC(C)(C)C2	inactive	
CC1(C(=O)NS(=O)(=O)c2cccc(F)c2)CCN1C(=O)Cc1cc(F)ccc1F (stereo unspecified)	inactive	
COc1cccc(-n2c(SCC(=O)NC3CCCCC3)nc3n[nH]c(C)c3c2=N)c1	18.4 µM (active)	
Cc1cc(C)n(CC(O)CN(c2ccccc2)S(=O)(=O)c2ccc3ccccc3c2)n1 (stereo unspecified)	inactive	
CC(C)CNC(=O)C1(C)CCCN1C(=O)CSc1ccccc1 (stereo unspecified)	inactive	
CC1(Cc2ccccc2C#N)C(=O)Nc2ccc(-c3ccc4[nH]ccc4c3)cc21 (stereo unspecified)	1.64 µM (active)	
O=C(NC(c1ccc(-c2ccccc2)cc1)c1cnccn1)C1CCN(CCOc2ccc(Cl)cc2Cl)CC1 (stereo unspecified)	14.6 µM (active)	
COc1ccc(C(C)(NC(C)=O)c2nc(-c3ccc(S(C)(=O)=O)cc3)cs2)cc1 (stereo unspecified)	inactive	
CC1(C)OC(=O)C2=C(C[C@@H](C3CC3)O[C@H]2c2ccc(Cl)cc2)O1	inactive	
Nc1nc2c(Br)ccc(Br)c2cc1C(=O)NCCc1ccccc1	inactive	
CC1(C(=O)NS(=O)(=O)c2ccccc2)CCN1C(=O)C1CCCCC1 (stereo unspecified)	inactive	
CC1(C)CC(=O)C=C(c2ccc(COC(=O)c3cc(F)cc(F)c3)cc2)C1=O	inactive	
O=C(Nc1cccc2ccccc12)NC1CC1	inactive	
COc1ccc(CN2C(=O)C(CC(=O)NC3CCCCC3)CC(C(=O)N3CCOCC3)=C2C)cc1 (stereo unspecified)	inactive	
O=C(CSc1ncn[nH]1)Nc1ccc(Br)cc1Br	inactive	
CC1(C(=O)Nc2ccc3c(c2)OCCO3)CCN1C(=O)Cc1cc(F)ccc1F (stereo unspecified)	inactive	
CC(=O)Nc1ccc(Nc2c3ccccc3nc3ccccc23)cc1	14.6 µM (active)	
CCCCC[C@H](C)N1C[C@@H](COCc2ccccc2)Oc2cc(N3CC[C@@H](N(C)C)C3)ccc2S1(=O)=O	18.4 µM (active)	
COc1ccc(C=C2CCC3C(CCCC34OCCO4)C2=O)cc1 (stereo unspecified)	inactive	

SMILES	Potency	activity, negative = toxicity
COc1ccc(NC(=O)NCc2ccc3c(c2)OCO3)c(OC)c1	inactive	
CC(=O)OC[C@@H]1CN(Cc2ccccc2)C[C@H](n2cnc3c(NCc4ccco4)ncnc32)O1	inactive	
O=[N+]([O-])c1ccc(N2CCOCC2)cc1	inactive	
Cc1ccc(S(=O)(=O)C2(S(=O)(=O)c3ccc(C)cc3)CCCC2)cc1	11.6 µM (active)	
CC(C)NC(=O)N1Cc2cc(C(=O)NCC(F)(F)F)nc(-c3cccc(-c4cc5ccccc5o4)c3)c2[C@@H]1CCO	inactive	
COCCOC(=O)c1[nH]c2c(c1C)C(=O)CC(c1ccc(OC)cc1)C2 (stereo unspecified)	inactive	
COc1ccc(CNC(=O)C2CC(c3ccc(C(F)(F)F)cc3)=NO2)cc1 (stereo unspecified)	inactive	
CC1CCN(C(=O)CSc2nnc(-c3ccco3)n2N)CC1	inactive	
CCN(CC)CCCC(C)n1c2nc(=O)[nH]c(=O)c-2nc2cc(Cl)ccc21 (stereo unspecified)	16.4 µM (active)	
COc1ccc(NC(=O)C(Br)C(C)C)cc1 (stereo unspecified)	inactive	
Cc1ccc(C(=O)N[C@H](C(=O)N2CCN(c3ncccn3)CC2)C(C)C)cc1	inactive	
CNC(=O)C1CN(C(=O)c2cccc(S(=O)(=O)N3CCc4ccccc43)c2)c2ccccc2O1 (stereo unspecified)	inactive	
CCc1nc2c(OCCOc3ccccc3)cccn2c1N(C=O)Cc1ccc(OC)cc1	inactive	
CC[n+]1cc(C)ccc1/C=C/c1ccc(N(C)C)cc1	7.31 µM (active)	
COC(=O)c1ccc(C2CC(=O)Nc3cc(OC)c(OC)cc32)cc1 (stereo unspecified)	inactive	
CN(C)CCCn1c(=O)n(Cc2ccccc2)c(=O)c2c3c(sc21)CCCCC3	25.9 µM (active)	
Cc1ccc(S(=O)(=O)N2C[C@H]3C(=O)C[C@@H](c4cccc5ccccc45)N(S(=O)(=O)c4ccc(C)cc4)[C@H]3C[C@H]2c2ccc(Cl)cc2)cc1	inactive	
Cc1ccc(Oc2cnn(-c3ccccc3)c(=O)c2Br)cc1	inactive	
COC(=O)c1cc(OC)ccc1-c1ccc(OC)cc1		-0.423% [at 9.24 µM] (inactive)
O=[N+]([O-])c1ccc(C=NN=Cc2ccc([N+](=O)[O-])cc2)cc1	inactive	
COC(=O)c1ccc2nc(-c3cccc(Br)c3)c(Cc3ccc(OC)cc3C)n2c1	inactive	
c1ccc2cc3[nH]c(CN4CCCCC4)nc3cc2c1	inactive	
COC(=O)C[C@H]1C[C@@H]2c3cc(N(C)C)ccc3O[C@@H]2[C@H](CO)O1	inactive	
O=[N+]([O-])c1ccccc1S(=O)(=O)Nc1cccc2cccnc12	11.6 µM (active)	
CCNC(=S)Nc1ccc2c(c1)c(=O)n(C)n2Cc1ccc(Cl)cc1	inactive	
COc1cc2nnn(-c3ccncc3)c2cc1OC	inactive	

SMILES	Potency	activity, negative = toxicity
COc1ccc2c(c1)C(C)=CC(C)(C)N2C(=O)Nc1ccccc1	inactive	
CN(c1ccccc1)S(=O)(=O)c1ccc(Cl)c(C(=O)OCC(=O)NCc2ccco2)c1	inactive	
CSc1ncc(Sc2ccccc2)c(C(=O)O)n1	inactive	
Nc1ncnc2c1ncn2[C@@H]1O[C@H](C(=O)N2CCCN(Cc3ccccc3F)CC2)[C@@H](O)[C@H]1O	inactive	
CN(C)c1ccc(C2N(C)C(=O)c3ccccc3N2C)cc1 (stereo unspecified)	inactive	
CCCNC(=O)c1cc(C2CCCCN2C(=O)OC)on1 (stereo unspecified)	inactive	
Cc1ccc(C)c(CN2CCC(CNC(=O)Nc3ccc(C)c(F)c3)CC2)c1	inactive	
COc1ccc(C(=O)N2CCCCC2c2cc(C(=O)Nc3ccc(F)c(Cl)c3)no2)cc1 (stereo unspecified)	inactive	
Cc1[nH]c(=O)c(C(=O)/C=C/c2ccccc2)c2c1CCCC2	3.98 µM (active)	
N=c1c2c(-c3ccccc3)c(-c3ccccc3)n(Cc3ccccc3)c2ncn1CCCO	5.62 µM (active)	
COc1ccccc1-n1nnnc1S(=O)(=O)Cc1ccc(Cl)cc1	16.4 µM (active)	
O=C(Nc1ccc(F)cc1)C(CCc1ccccc1)N1CCN(CC(=O)N2CCCC2)CC1 (stereo unspecified)	inactive	
CC1=C(C(=O)N2CCOCC2)CC(CC(=O)NCc2cccc3ccccc23)C(=O)N1CCC1=CCCCC1 (stereo unspecified)	inactive	
CCC1(C)Cc2c(sc3[nH]c(=S)n(Cc4ccccc4)c(=O)c23)CO1 (stereo unspecified)	14.6 µM (active)	
CC1(C(=O)Nc2cccc3c2CCCC3)CCN1C(=O)C1(c2ccccc2)CC1 (stereo unspecified)	inactive	
CC(NC(=O)c1ccccc1F)c1cccc2ccccc12 (stereo unspecified)	inactive	
Cc1cc(=O)c2ccc(NC(=O)c3ccccc3)cc2[nH]1	inactive	
COc1ccc(CCNCc2c(-c3ccccc3)n(C)c3ccccc23)cc1	14.6 µM (active)	
NC(Cc1ccc(F)cc1)c1csc(Nc2nncc3ccccc23)n1 (stereo unspecified)	25.9 µM (active)	
O=C(O)C(c1ccccc1)N1C(=O)/C(=C\c2ccc(-c3cccc(Cl)c3)o2)SC1=S (stereo unspecified)	inactive	
COC(=O)c1ccccc1NS(=O)(=O)c1ccc2[nH]c(=O)[nH]c2c1	inactive	
CC(=O)Nc1cc(-c2ccc(N3CCN(C)CC3)cc2)cn2c(-c3ccc(F)cc3)cnc12	23.1 µM (active)	
Cc1sc2nc(SCC(N)=O)n(C)c(=O)c2c1C	inactive	
